Source: PubChem BioAssay (EPA / NIEHS)
The source made the active and inactive calls. How the source made its calls: active means hit-call score of the fitted dose curve at least 0.9, where 1 is the maximum; inactive means score below 0.9.

Experiments:
[1] = ATG_E_Box_CIS: Attagene CIS-FACTORIAL HepG2 Assay for human Enhancer Box (E-box) (AID 2282936); settings: HepG2 E-box cis-reporter transcription, actives raise or lower the signal
Procedure, shortened: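 Fluorescent reporter fragments separated by capillary electrophoresis gave the signal; mRNA came from HepG2 cells transfected with cis-element reporters and treated 24 h. Curves fitted bidirectionally relative to DMSO controls.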

[2] = ATG_M_61_CIS: Attagene CIS-FACTORIAL HepG2 Assay for M61 Transcription Factor (Internal Marker) (AID 2282937); settings: HepG2 Attagene CIS-FACTORIAL M61 internal marker reporter; actives raise or lower the signal
Procedure, shortened: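 Endogenous transcription factor activity in HepG2 is read through transiently transfected cis-element reporter units. After 24 h dosing, RNA undergoes reverse transcription, PCR and primer extension with 6-FAM before capillary electrophoresis; DMSO-referenced bidirectional fit.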

[3] = ATG_EGR_CIS: Attagene CIS-FACTORIAL HepG2 Assay for human Early Growth Response 1 (EGR1) (AID 2282938); settings: HepG2 Attagene CIS-FACTORIAL EGR reporter mRNA; actives raise or lower the signal
Procedure, shortened: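 Activity is taken as induction or loss of reporter mRNA versus DMSO, fitted bidirectionally. Transcripts from cis-regulated reporter units in transiently transfected HepG2 were measured after 24 h by RT-PCR with capillary electrophoresis.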

[4] = ATG_M_19_CIS: Attagene CIS-FACTORIAL HepG2 Assay for M19 Transcription Factor (Internal Marker) (AID 2282939); settings: HepG2 Attagene CIS-FACTORIAL M19 internal marker reporter; actives raise or lower the signal
Procedure, shortened: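 Transfect HepG2 with MRTU reporter library → dose chemical, 24 h → isolate total RNA, reverse-transcribe with oligo(dT) → PCR, 6-FAM label, HpaI cut (2 h, 37 C) → capillary electrophoresis. Bidirectional fit vs DMSO.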

[5] = ATG_Ets_CIS: Attagene CIS-FACTORIAL HepG2 Assay for human Erythroblast Transformation Specific (ETS) (AID 2282941); settings: HepG2 ETS cis-reporter transcription, actives raise or lower the signal
Procedure, shortened: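 RT-PCR/capillary electrophoresis fluorescence read-out of reporter mRNA; HepG2 transient multi-reporter transfection; 24 h compound exposure; gain or loss of signal fitted bidirectionally relative to DMSO.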

[6] = target: Hepatocyte nuclear factor 3-beta (Homo sapiens) (UniProt Q9Y261); experiment: ATG_FoxA2_CIS: Attagene CIS-FACTORIAL HepG2 Assay for human Forkhead box A2 (FOXA2) (AID 2282942); settings: HepG2 cis-reporter transcription factor activity, 24 h; actives raise or lower the signal
Sequence of Hepatocyte nuclear factor 3-beta (Homo sapiens) (Q9Y261 whole entry, looked up): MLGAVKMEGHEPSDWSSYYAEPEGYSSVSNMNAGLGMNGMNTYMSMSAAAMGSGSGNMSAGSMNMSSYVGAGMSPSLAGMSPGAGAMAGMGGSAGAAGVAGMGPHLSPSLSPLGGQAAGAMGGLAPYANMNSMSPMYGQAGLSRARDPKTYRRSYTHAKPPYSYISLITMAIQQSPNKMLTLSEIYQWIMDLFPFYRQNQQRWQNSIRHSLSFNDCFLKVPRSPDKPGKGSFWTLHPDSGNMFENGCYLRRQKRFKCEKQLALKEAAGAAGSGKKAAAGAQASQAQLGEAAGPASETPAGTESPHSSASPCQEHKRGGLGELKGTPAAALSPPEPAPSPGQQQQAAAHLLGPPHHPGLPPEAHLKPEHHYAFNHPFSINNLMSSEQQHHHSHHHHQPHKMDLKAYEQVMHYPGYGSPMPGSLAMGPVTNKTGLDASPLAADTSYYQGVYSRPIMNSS
Procedure, shortened: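 Reporter transcript induction is measured by fluorescence after capillary electrophoresis of RT-PCR products from HepG2 cells exposed 24 h. Cis-regulated reporter units report endogenous factor activity; curves fitted both directions against DMSO.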

[7] = ATG_FoxO_CIS: Attagene CIS-FACTORIAL HepG2 Assay for human Forkhead box O (FoxO) (AID 2282943); settings: HepG2 Attagene cis-reporter, FoxO element, mRNA; actives raise or lower the signal
Procedure, shortened: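 HepG2, transient MRTU transfection (cis element, endogenous TFs). Dose 24 h. TriZol RNA → oligo(dT) RT → PCR → 6-FAM primer extension → HpaI cut → CE. Gain/loss vs DMSO.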

[8] = ATG_GLI_CIS: Attagene CIS-FACTORIAL HepG2 Assay for human Zinc Finger Protein GLI1 (AID 2282945); settings: HepG2, Attagene cis-factorial reporter mRNA, GLI element; actives raise or lower the signal
Procedure, shortened: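 Bidirectional curve fits relative to DMSO, using reporter mRNA levels from RT-PCR plus capillary electrophoresis. Cells were HepG2 transiently carrying cis-regulated reporter constructs, harvested 24 h after dosing.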

[9] = ATG_GATA_CIS: Attagene CIS-FACTORIAL HepG2 Assay for human GATA Binding Protein (AID 2282944); settings: HepG2 GATA cis-element reporter, Attagene multiplex mRNA; actives raise or lower the signal
Procedure, shortened: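 Transient MRTU transfection, HepG2, 24 h compound exposure. Total RNA → oligo(dT) RT → PCR → 6-FAM primer extension → HpaI cut → CE. Bidirectional fit vs DMSO.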

Measured: AC50

CC(C)(C)c1cc(CCC(=O)NN)cc(C(C)(C)C)c1O
not listed: [9]
inactive: all other assays above

CN(C)CCOCCN(C)C
not listed: [9]
inactive: all other assays above

COc1ccc(NC(=O)CC(C)=O)cc1
not listed: [6] | [8]
inactive: all other assays above

CN(C)C(=N)N=C(N)N
not listed: [9]
inactive: all other assays above

CC(CC(C)(C)C)CC(C)(C)CC(C)(C)C (stereo not drawn)
not listed: [9]
inactive: all other assays above

O=C(Nc1ccccc1)c1cc([N+](=O)[O-])ccc1Cl
active: [3] 25.1 µM
not listed: [6]
inactive: all other assays above

CC1(C)[C@@H]2CC[C@@]1(C)[C@H](O)C2
not listed: [6] | [9]
inactive: all other assays above

Cc1ccc(O)c(C(C)(C)C)c1
active: [4] 148 µM | [8] 173 µM
not listed: [9]
inactive: all other assays above

CC(=O)C(=O)O
not listed: [6]
inactive: all other assays above

CC1CCC(C(C)(C)O)CC1 (stereo not drawn)
not listed: [9]
inactive: all other assays above

CC(C)=CCO
not listed: [5]
inactive: all other assays above

CC(C)=CCCC(C)CC=O (stereo not drawn)
not listed: [9]
inactive: all other assays above

C=CC(=O)OCCOCCOCC
active: [3] 100 µM
not listed: [6]
inactive: all other assays above

O=c1cc(-c2ccccc2)oc2cc(O)cc(O)c12
active: [1] 25.9 µM
not listed: [9]
inactive: all other assays above

O=Nc1ccc(Nc2ccccc2)cc1
active: [1] 9.04 µM | [3] 37.7 µM | [6] 47.9 µM | [8] 55 µM
inactive: [2] | [4] | [5] | [7]

O=Cc1ccc(F)cc1
not listed: [6] | [8]
inactive: all other assays above

OC1OC[C@@H](O)[C@H](O)[C@H]1O (stereo partly drawn)
not listed: [6]
inactive: all other assays above

CCCC[n+]1ccccc1
not listed: [6]
inactive: all other assays above

NCCCCCCN
not listed: [9]
inactive: all other assays above

CC(C)Oc1ccccc1O
not listed: [6]
inactive: all other assays above

CCC(=O)/C=C/C1C(C)=CCCC1(C)C (stereo not drawn)
not listed: [6]
inactive: all other assays above

CCCCCC=CCC(=O)OC
not listed: [6]
inactive: all other assays above

[Ca+2]
not listed: [9]
inactive: all other assays above

C=C[Si](OCC)(OCC)OCC
not listed: [6]
inactive: all other assays above

CCCCCCCCCCCCCCCCCC(=O)OCC(CC)CCCC (stereo not drawn)
not listed: [9]
inactive: all other assays above

O=C(O)c1ccc(C(=O)O)cc1
not listed: [9]
inactive: all other assays above

CCCCCCCCCCN
not listed: [5]
inactive: all other assays above
